Inhibition data for 40 molecules are collected here from ChEMBL document CHEMBL4513135, “CO-ADD screening of IQOG CSIS (Spain) compounds”.

Results with a measured potency or affinity are listed apart.

For the first experiment, the system named is Staphylococcus aureus. The settings on record: Concentration 32 ug.mL-1; ASSAY_TEST Inhibition of Bacterial Growth; detection method Absorption (OD600); MEDIA CAMHB; plate type 384well; NBS; CORNING #3640; time 18 hr.
For `CCOC(=O)C1=C(C)OC(N)=C(C#N)C1c1ccccc1` (stereo not given), the Inhibition came to 25.42%.

As to `Cc1nn(-c2ccccc2)c2ncn3nc(-c4ccccc4)nc3c12`, the Inhibition was determined as 11.88%.

`COc1cccc(C2c3c(ccc4ccccc34)OC(=NBr)C2(Br)C#N)c1` (stereo not given): the Inhibition was determined as 39.2%.

In the case of `COc1ccccc1C1c2ccc3ccccc3c2OC(=NBr)C1(Br)C#N` (stereo not given), the Inhibition was found to be 25.54%.

On to `Cl.Nc1c2c(nc3c1C(c1c(Cl)cccc1Cl)c1ccc4ccccc4c1O3)CCCC2` (stereo not given), for which the Inhibition is on record as -3.18%.

Turning to `CCOC(=O)c1c(C)nc2nc3c(c(N)c2c1-c1ccc(OC)cc1)CCCCCC3`, the Inhibition stood at 3.19%.

On to `COc1nc(Cl)c(C#N)c(-c2ccccc2)c1C#N`, for which the Inhibition is 35.41%.

In the case of `COc1nc2nc3c(c(N)c2cc1C#N)CCCC3`, the Inhibition is 30.12%.

As to `N#Cc1cc2c(N)c3c(nc2nc1N1CCCCC1)CCCC3`, the Inhibition came to 29.29%.

For `CC(C)(C)OC(=O)Nc1ccc(Cl)cn1`, the Inhibition amounted to 37.58%.

Consider `OCc1cc2ccccc2[nH]1`, for which the Inhibition is 39.41%.

Consider `Cl.N#Cc1c(N)nc(NCCO)c(C#N)c1-c1ccccc1`, for which the Inhibition is given as 32.81%.

Take `CC(=O)CCc1c[nH]c2ccccc12`: the Inhibition amounted to 10.48%.

Regarding `COc1cc(C=NNC(=O)Cc2c[nH]c3ccccc23)ccc1O`, the Inhibition amounted to 8.14%.

For the molecule `N#Cc1cc(C#N)c(N2CCCC2)nc1N1CCCC1`, the Inhibition is given as 17.61%.

Regarding `N#Cc1ccc(Br)cc1N`, the Inhibition was 4.6%.

For the molecule `CC(=O)NC(=Cc1ccccc1)C(=O)O`, the Inhibition worked out at 13.69%.

Take `O=C(N/N=C/c1cccc(Cl)c1)c1cc2ccccc2[nH]1`: the Inhibition is given as -16.68%.

Take `N#CC1=C(N)Oc2c(ccc3ccccc23)C1c1c(Cl)cccc1Cl` (stereo not given): the Inhibition was 8.27%.

Turning to `Nc1c2c(nc3c1c1ccccc1n3Cc1ccccc1)CCCC2`, the Inhibition came to 17.35%.

Consider `Cn1ccnc1C1C2=C(CC(C)(C)CC2=O)Oc2nc3c(c(N)c21)CCC3` (stereo not given), for which the Inhibition was found to be 12%.

As to `COc1nc2ccc(C)cc2cc1C=O`, the Inhibition is 18.14%.

As for `N#CC1=C(Cl)Oc2c(ccc3ccccc23)C1c1ccc([N+](=O)[O-])cc1` (stereo not given), the Inhibition was determined as 7.21%.

Regarding `COc1ccc2c(c1)cc(CO)n2C`, the Inhibition was 3.66%.

For `Cc1ccc2nc(Cl)c(/C=N/NCc3ccccc3)cc2c1`, the Inhibition amounted to 26.2%.

On to `CC(=O)Nc1nc(Cl)c(C#N)c(-c2ccccc2)c1C#N`, for which the Inhibition was 21.15%.

For the molecule `Cc1cnc2ccc(Br)cn12`, the Inhibition stood at 2.9%.

Regarding `COc1cccc(C2C(C#N)=C(N)Oc3ccc4ccccc4c32)c1` (stereo not given), the Inhibition is given as 40.42%.

As to `CCOC(=O)C1=C(C)Oc2nc3c(c(N)c2C1c1nccn1C)CCC3` (stereo not given), the Inhibition worked out at 6.58%.

As for `COc1cc(C2C(C#N)=C(N)Oc3ccc4ccccc4c32)ccc1O` (stereo not given), the Inhibition is listed as 37.28%.

Regarding `COc1ccc(-c2cc(-c3cc4c(OC)ccc(OC)c4nc3Cl)cc(=O)[nH]2)cc1`, the Inhibition is listed as 22.4%.

As for `COc1ccc(-c2cc(-c3cc4ccc(F)cc4nc3Cl)cc(=O)[nH]2)cc1`, the Inhibition was determined as 24.97%.

On to `N#Cc1cc(C#N)c(Cl)nc1Cl`, for which the Inhibition is 15.28%.

Take `CCCC(C)NNC(=O)c1cc2ccccc2[nH]1` (stereo not given): the Inhibition was found to be 2.06%.

Regarding `COC(=O)/C(=C/c1ccc(O)cc1)NC(=O)c1ccccc1`, the Inhibition worked out at 4.82%.

As to `O=C(N/N=C/c1ccc([N+](=O)[O-])cc1)c1cc2ccccc2[nH]1`, the Inhibition was determined as 11.24%.

For `CCOC(=O)C1=C(C)OC(N)=C(C#N)C1c1cccs1` (stereo not given), the Inhibition is given as 8.64%.

For the molecule `N#Cc1c(N)nc(NCCC2CCN(Cc3ccccc3)CC2)c(C#N)c1-c1ccccc1`, the Inhibition worked out at 34.16%.

Turning to `O=C(O)n1ccc2ccccc21`, the Inhibition came out at 10.57%.

In the case of `Cl.Nc1c2c(nc3c1C(c1ccccc1)c1ccc4ccccc4c1O3)CCCC2` (stereo not given), the Inhibition amounted to 23.84%.

For a further experiment, the system named is Escherichia coli. The settings on record: Concentration 32 ug.mL-1; ASSAY_TEST Inhibition of Bacterial Growth; detection method Absorption (OD600); MEDIA CAMHB; plate type 384well; NBS; CORNING #3640; time 18 hr.
Take `CCOC(=O)C1=C(C)OC(N)=C(C#N)C1c1ccccc1` (stereo not given): the Inhibition is on record as -7.58%.

For `Cc1nn(-c2ccccc2)c2ncn3nc(-c4ccccc4)nc3c12`, the Inhibition was found to be 13.25%.

Consider `COc1cccc(C2c3c(ccc4ccccc34)OC(=NBr)C2(Br)C#N)c1` (stereo not given), for which the Inhibition is -16.78%.

For the molecule `COc1ccccc1C1c2ccc3ccccc3c2OC(=NBr)C1(Br)C#N` (stereo not given), the Inhibition is on record as -9.86%.

With `Cl.Nc1c2c(nc3c1C(c1c(Cl)cccc1Cl)c1ccc4ccccc4c1O3)CCCC2` (stereo not given), the Inhibition is reported as -2.79%.

As to `CCOC(=O)c1c(C)nc2nc3c(c(N)c2c1-c1ccc(OC)cc1)CCCCCC3`, the Inhibition is given as -20.4%.

On to `COc1nc(Cl)c(C#N)c(-c2ccccc2)c1C#N`, for which the Inhibition is -14.05%.

Take `COc1nc2nc3c(c(N)c2cc1C#N)CCCC3`: the Inhibition is -3.63%.

Consider `N#Cc1cc2c(N)c3c(nc2nc1N1CCCCC1)CCCC3`, for which the Inhibition is 3.13%.

Regarding `CC(C)(C)OC(=O)Nc1ccc(Cl)cn1`, the Inhibition is recorded as -2.82%.

With `OCc1cc2ccccc2[nH]1`, the Inhibition was -0.49%.

`Cl.N#Cc1c(N)nc(NCCO)c(C#N)c1-c1ccccc1`: the Inhibition is -7.39%.

In the case of `CC(=O)CCc1c[nH]c2ccccc12`, the Inhibition stood at 10.88%.

As to `COc1cc(C=NNC(=O)Cc2c[nH]c3ccccc23)ccc1O`, the Inhibition is recorded as -0.45%.

With `N#Cc1cc(C#N)c(N2CCCC2)nc1N1CCCC1`, the Inhibition is given as 8.77%.

On to `N#Cc1ccc(Br)cc1N`, for which the Inhibition stood at 16.76%.

For the molecule `CC(=O)NC(=Cc1ccccc1)C(=O)O`, the Inhibition came out at 10.22%.

Take `O=C(N/N=C/c1cccc(Cl)c1)c1cc2ccccc2[nH]1`: the Inhibition is given as -12.27%.

Regarding `N#CC1=C(N)Oc2c(ccc3ccccc23)C1c1c(Cl)cccc1Cl` (stereo not given), the Inhibition stood at 6.46%.

With `Nc1c2c(nc3c1c1ccccc1n3Cc1ccccc1)CCCC2`, the Inhibition was -10.77%.

For the molecule `Cn1ccnc1C1C2=C(CC(C)(C)CC2=O)Oc2nc3c(c(N)c21)CCC3` (stereo not given), the Inhibition is reported as -19.85%.

On to `COc1nc2ccc(C)cc2cc1C=O`, for which the Inhibition came to 18.17%.

In the case of `N#CC1=C(Cl)Oc2c(ccc3ccccc23)C1c1ccc([N+](=O)[O-])cc1` (stereo not given), the Inhibition was -24.25%.

For `COc1ccc2c(c1)cc(CO)n2C`, the Inhibition was 11.03%.

Turning to `Cc1ccc2nc(Cl)c(/C=N/NCc3ccccc3)cc2c1`, the Inhibition was found to be 22.89%.

For `CC(=O)Nc1nc(Cl)c(C#N)c(-c2ccccc2)c1C#N`, the Inhibition is listed as -6.98%.

Turning to `Cc1cnc2ccc(Br)cn12`, the Inhibition amounted to 6.35%.

In the case of `COc1cccc(C2C(C#N)=C(N)Oc3ccc4ccccc4c32)c1` (stereo not given), the Inhibition is reported as -5.36%.

With `CCOC(=O)C1=C(C)Oc2nc3c(c(N)c2C1c1nccn1C)CCC3` (stereo not given), the Inhibition is -22.18%.

On to `COc1cc(C2C(C#N)=C(N)Oc3ccc4ccccc4c32)ccc1O` (stereo not given), for which the Inhibition was -11.46%.

On to `COc1ccc(-c2cc(-c3cc4c(OC)ccc(OC)c4nc3Cl)cc(=O)[nH]2)cc1`, for which the Inhibition is on record as -10.79%.

Turning to `COc1ccc(-c2cc(-c3cc4ccc(F)cc4nc3Cl)cc(=O)[nH]2)cc1`, the Inhibition is reported as -19.12%.

As for `N#Cc1cc(C#N)c(Cl)nc1Cl`, the Inhibition is listed as -15.75%.

Regarding `CCCC(C)NNC(=O)c1cc2ccccc2[nH]1` (stereo not given), the Inhibition is 3.83%.

Regarding `COC(=O)/C(=C/c1ccc(O)cc1)NC(=O)c1ccccc1`, the Inhibition was determined as 15.96%.

On to `O=C(N/N=C/c1ccc([N+](=O)[O-])cc1)c1cc2ccccc2[nH]1`, for which the Inhibition is 10.51%.

With `CCOC(=O)C1=C(C)OC(N)=C(C#N)C1c1cccs1` (stereo not given), the Inhibition is given as -14.26%.

Take `N#Cc1c(N)nc(NCCC2CCN(Cc3ccccc3)CC2)c(C#N)c1-c1ccccc1`: the Inhibition is on record as -9%.

`O=C(O)n1ccc2ccccc21`: the Inhibition worked out at 9.43%.

Take `Cl.Nc1c2c(nc3c1C(c1ccccc1)c1ccc4ccccc4c1O3)CCCC2` (stereo not given): the Inhibition stood at 6.79%.

What is called Inhibition is the change of the read-out against control, counted positive when it falls.
